CHX counter: affects cycloheximide protein synthesis inhibition readout, counter-screen | cell reporter, cycloheximide protein synthesis inhibition counterscreen | max response, % | 300,000 tested, 12% active; in the data active = max response mostly above about 13%, no sharp cut-off; inactive = mostly below about 14%; note: read at 38.3 µM for the half of the compounds with a filed dose; 0% is about no effect
Shiga inhibitor: inhibitors of Shiga toxin in Vero cells | Vero cells, Shiga toxin protein synthesis inhibition reporter | inhibition, % at 38.7 µM | 290,000 tested, 9.2% active; in the data active = inhibition mostly above about 28%, no sharp cut-off; inactive = mostly below about 43%; note: 0% is about no effect
AmpC inh detg: blocks E. coli AmpC beta-lactamase in detergent assay; P00811; AmpC hydrolysis of nitrocefin, absorbance 480 nm, 0.01% Triton; Potency, µM (titrated, usually from 114 µM), inactives show at the top dose activity change, negative = inhibition, actives largely listed as inhibitors; 370,000 tested, 0.041% active;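 note: potency is the fitted concentration of half-maximal effect; 0% = no-compound wells and -100% = no-enzyme wells; nearly all actives have a fitted effect of over 25% in size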
Target sequence (P00811 whole entry, looked up): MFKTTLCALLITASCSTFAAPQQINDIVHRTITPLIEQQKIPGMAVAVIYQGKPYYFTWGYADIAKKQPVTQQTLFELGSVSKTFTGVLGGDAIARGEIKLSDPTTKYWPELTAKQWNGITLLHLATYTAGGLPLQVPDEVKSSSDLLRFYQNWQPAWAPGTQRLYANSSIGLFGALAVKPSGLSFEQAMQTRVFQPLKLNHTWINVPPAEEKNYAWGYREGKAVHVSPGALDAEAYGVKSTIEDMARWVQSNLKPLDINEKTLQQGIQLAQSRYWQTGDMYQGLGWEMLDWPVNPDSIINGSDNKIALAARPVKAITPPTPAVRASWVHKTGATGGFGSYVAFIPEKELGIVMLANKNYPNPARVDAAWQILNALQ
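AmpC (5.3 nM in the dispensed reagent) in 20 mM phosphate pH 7.0 with 0.01% (detergent screen) or 0.0001% Triton X-100 was preincubated with compounds for 15 min at room temperature. Nitrocefin was then added from an 800 uM solution, and hydrolysis was followed at 480 nm.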
AmpC inh no detg: blocks E. coli AmpC beta-lactamase in detergent-free assay. 330,000 tested, 0.52% active. AID 485341. Potency, µM (doses to about 57.1 µM), without a hit: at the highest dose activity change, negative = inhibition, hits mostly inhibitors. AmpC nitrocefin hydrolysis, absorbance 480 nm, 0.0001% Triton;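 note: potency is the fitted concentration of half-maximal effect; plate controls were no compound for no effect and no enzyme for full effect; nearly all actives have a fitted effect of over 20% in size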
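AmpC (5.3 nM in the dispensed reagent) in 20 mM phosphate pH 7.0 with 0.01% (detergent screen) or 0.0001% Triton X-100 was preincubated with compounds for 15 min at room temperature. Nitrocefin was then added from an 800 uM solution, and hydrolysis was followed at 480 nm.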
SARS PLpro yeast: SARS-CoV PLP inhibition in yeast. S. cerevisiae expressing SARS-CoV PLpro, growth rescue. Potency, µM (highest dose often 32.9 µM), for inactives: at the top dose activity, positive = growth rescue, usual class: activators. 330,000 tested, 0.19% active. AID 485353; calls by dose curve; note: potency is the fitted concentration of half-maximal effect; 0% is about no effect; nearly all actives have a fitted effect of over 55% in size
AMA1 RON2 block: inhibitors of Plasmodium falciparum AMA1-RON2 interaction. AlphaScreen AMA1-biotinylated RON2 peptide binding. Potency, µM (highest dose often 58.2 µM), for the others: top-dose activity change, negative = inhibition, actives largely listed as inhibitors. 360,000 tested, 0.2% active. AID 720542;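 note: potency is the fitted concentration of half-maximal effect; 0% = vehicle wells and -100% = peptide control; nearly all actives have a fitted effect of over 45% in size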
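AMA1 (3D7) with his tag at 25 nM final met compounds first, then biotinylated RON2 peptide at 25 nM; detection used donor plus acceptor beads, 10 µg/mL apiece, read by AlphaScreen after 30 min at room temperature.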
* = called active by the depositor; ? = inconclusive; nt = not tested or not shown; ! = a repeat was not active. This is one part of a sample in which hits are shown more often than they occur. Unless noted, calls come from the whole dose curve; as a rule, active = well fitted curve in the direction sought with a large enough effect; inconclusive = small, poorly fitted or top-dose-only effect, or another doubt; inactive = no such curve, though single readings can be large; an effect the other way counts as inactive or inconclusive.

SMILES	CHX counter	Shiga inhibitor	AmpC inh detg	AmpC inh no detg	SARS PLpro yeast	AMA1 RON2 block
CCCC1N=C2c3ccccc3N=C(SCC(=O)NCCc3ccc(Cl)cc3)N2C1=O (centres undefined)	nt	nt	13.8%	nt	nt	nt
COc1ccc(C2C(C(=O)c3ccccc3)=C(C)Nc3nc4ccccc4n32)c(OC)c1 (centres undefined)	31.4*	43.0*	?	-3.8%	-6.1%	-1.2%
CC(=O)c1cn(CCCOc2ccccc2)c2ccccc12	21.2*	20.6	3.0%	53.2%	-2.0%	0.4%
CCOc1ccccc1NC(=O)CN1C(=O)CSC(C)C1=O (centres undefined)	7.3	37.8	?	-23.7%	-5.1%	3.4%
CC1(CN2CCC(n3c(=O)[nH]c4ccccc43)CC2)OCc2ccccc2-n2cccc21 (centres undefined)	4.0	-12.1	nt	nt	nt	nt
CCCN1CCC(=O)N(CCSc2ccc(NC(C)=O)cc2)CC1	64.4*!	107.7*!	4.2%	-1.5%	-1.0%	-16.4%
COc1cc(C(C)=O)ccc1OCc1nnc(-c2ccccc2Br)o1	16.5*	60.4*	-4.0%	-0.3%	-3.7%	-2.2%
CCOC(=O)c1c(-c2ccccc2)csc1NC(=O)c1cc(-c2ccc(Br)cc2)on1	nt	nt	14.8%	nt	nt	nt
Cn1c(C(=O)NCc2cccs2)cc2oc3ccccc3c21	62.5*	81.6*	?	17.0%	-1.6%	-1.4%
CS(=O)(=O)c1ccc(C(=O)OCc2nnc(-c3ccccc3)o2)cc1[N+](=O)[O-]	24.6*	21.0	-2.5%	13.9%	-5.3%	-18.3%
CCSc1nnc(NC(=O)c2cc(C)oc2C)s1	38.4*	59.4*	?	-13.5%	-6.6%	16.0%
O=C(CCn1c(=S)oc2ccccc21)Nc1ccc2c(c1)OCCO2	14.8*	12.9	-1.5%	-24.8%	-0.1%	-2.6%
O=C(CCc1c[nH]c2ccccc12)NCc1ccncc1	-6.0	-3.8	?	-0.6%	3.0%	-3.1%
CC1CCC(NC(=O)c2ccc(/C=C3\Oc4ccccc4N(C)C3=O)cc2)CC1 (centres undefined)	25.0*	41.9	?	-1.2%	9.9%	nt
Cc1ccc(NS(=O)(=O)c2ccc(-c3ccc(=O)[nH]n3)o2)cc1Cl	1.7	1.7	1.5%	-31.4%	1.3%	-4.7%
Cc1ccc(O)c(-n2nc3ccccc3n2)c1	44.0*	90.3*	-3.6%	-8.3%	-0.3%	27.2%
CCCCNC(=O)c1cc(C)no1	1.6	10.5	5.4%	-23.8%	-0.8%	3.4%
O=C(Nc1ccccc1F)c1ccncc1	-1.3	-10.7	?	-11.7%	-1.7%	-9.2%
CCSc1nnc(NC(=O)NC2CCCCC2)s1	35.7*	48.9*	5.2%	-5.4%	-0.6%	-1.5%
CN(C)c1ccc(S(=O)(=O)N2CCCCC2)cc1NC(=O)CCNC(=O)c1ccco1	nt	nt	-1.9%	-19.5%	-3.0%	-10.2%
CC(=O)NC(Cc1ccc(F)cc1)C(=O)NC1CCN(C(=O)Nc2ccc(F)cc2)CC1 (centres undefined)	-2.3	-6.9	2.2%	100.9%	1.7%	-5.0%
Oc1ccc(/C=C/c2cc(O)cc(O)c2)cc1	25.6*	20.3*	?	-36.1%	-0.1%	-0.8%
OCCCNC(=S)Nc1ccc(Oc2ccccc2)cc1	0.2	23.9	-0.3%	-18.0%	-21.4%	-3.4%
O=C(COC(=O)c1ccccn1)Nc1nc(-c2ccccc2)cs1	41.5*	80.7*	3.9%	-25.5%	-7.9%	32.7%
CCN(CC)CCCNC(=S)Nc1ccc(Br)cc1	43.8*	102.5*	-2.4%	0.1%	-2.9%	-3.6%
CCOc1ccccc1-n1c(CNc2ccc(F)cc2)nnc1SCC(=O)NCc1ccco1	21.6*	28.5	-9.4%	17.2%	-10.9%	11.7%
Cc1cccc2sc(NNC(=O)c3ccc4c(c3)OCCO4)nc12	12.4	75.9	?	-58.7%	-12.2%	56.4%
COc1cccc(NC(=O)C2C3C=CC(O3)C2C(=O)NCc2cccnc2)c1 (centres undefined)	3.6	-9.5	?	-5.4%	-11.6%	0.6%
